Compound activity (PubChem)
nsP2pro inh = inhibitors of chikungunya virus nsP2 protease | Potency, µM (doses to about 24.9 µM), actives largely listed as inhibitors | 31,000 tested, 1.1% active | FRET peptide cleavage, nsP2pro, fluorescence 1 h; note: nearly all actives have a fitted effect of over 60% in size
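Enzyme 150 nM, substrate 2.5 uM (both final); Tris-HCl 10 mM pH 8.0 + 0.01% Tween 20; cpd up to 25 uM, 7 pts; 15 min preinc., 1 h RT; fluorescence ex 525/em 598.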
CHIKV nsP2 cell = inhibits CHIKV nsP2 protease in cells. Potency, µM (top dose mostly 51.1 µM), usual class: inhibitors. 450 tested, 10% active. shares compounds with nsP2pro inh. cell-based CHIKV nsP2 protease reporter assay; note: nearly all actives have a fitted effect of over 70% in size
Target sequence (Q8JUX6 220-798 limits assumed): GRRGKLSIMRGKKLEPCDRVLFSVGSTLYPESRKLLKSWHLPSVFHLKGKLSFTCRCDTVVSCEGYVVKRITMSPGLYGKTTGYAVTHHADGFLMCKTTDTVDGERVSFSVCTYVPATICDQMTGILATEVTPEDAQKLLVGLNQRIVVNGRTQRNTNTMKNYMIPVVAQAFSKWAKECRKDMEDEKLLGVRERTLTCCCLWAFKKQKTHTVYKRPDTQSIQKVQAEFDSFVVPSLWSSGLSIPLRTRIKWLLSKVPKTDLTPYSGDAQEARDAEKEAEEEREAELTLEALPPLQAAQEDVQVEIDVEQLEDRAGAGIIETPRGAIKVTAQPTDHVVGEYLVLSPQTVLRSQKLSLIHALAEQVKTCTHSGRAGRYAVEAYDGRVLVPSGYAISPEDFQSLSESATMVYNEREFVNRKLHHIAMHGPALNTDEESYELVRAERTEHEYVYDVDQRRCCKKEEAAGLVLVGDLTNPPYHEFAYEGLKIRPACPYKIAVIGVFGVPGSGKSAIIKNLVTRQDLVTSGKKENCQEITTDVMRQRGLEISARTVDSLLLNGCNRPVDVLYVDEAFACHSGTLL
NSP2 full ctr = selectivity test for CHIKV nsP2 protease inhibitors: full-length NSP2; shares compounds with nsP2pro inh; Full-length CHIKV NSP2 protease enzymatic counterscreen; Potency, µM (top dose mostly 50.7 µM), actives largely listed as inhibitors; 410 tested, 39% active; AID 1964101; note: nearly all actives have a fitted effect of over 65% in size
Furin counterscr = selectivity counter-screen for CHIKV nsP2 protease inhibitors: human furin | 410 tested, 6% active | Potency, µM (top dose mostly 50.6 µM), hits mostly inhibitors | shares compounds with nsP2pro inh | Recombinant human furin enzymatic counterscreen, fluorogenic substrate | AID 1964102
NS23 peptide cs = selectivity test for CHIKV nsP2 protease inhibitors: endogenous NS2/3 peptide | Potency, µM (doses to about 51 µM), hits mostly inhibitors | shares compounds with nsP2pro inh | AID 1964103 | Purified CHIKV nsP2 protease, endogenous NS2/3 peptide cleavage | 410 tested, 34% active; note: nearly all actives have a fitted effect of over 55% in size
Papain cs = papain protease inhibition, counterscreen for nsP2pro inhibitors; Potency, µM (titrated, usually from 51 µM), hits mostly inhibitors; AID 1964104; purified papain protease activity, enzymatic inhibition; shares compounds with nsP2pro inh; 410 tested, 5% active
nsP2pro confirm = confirmation of CHIKV nsP2 protease inhibitors; shares compounds with nsP2pro inh; CHIKV nsP2 protease enzymatic activity, qHTS; Potency, µM (titrated, usually from 25.5 µM), hits mostly inhibitors; 410 tested, 43% active; AID 1964105; note: nearly all actives have a fitted effect of over 75% in size
HCV NS3 4A cs = selectivity counter-screen for CHIKV nsP2 protease inhibitors: HCV NS3/4A | shares compounds with nsP2pro inh | HCV NS3/4A protease biochemical counterscreen | Potency, µM (series often up to 50.9 µM), actives largely listed as inhibitors | 410 tested, 20% active; note: nearly all actives have a fitted effect of over 55% in size
Each line names hits and unclear results; the compound was inactive in the other large screens (follow-up assays come after a bar, where shown). The sample as a whole holds a higher share of hits than the screen did. Calls come from the whole dose curve.

CNCCN1CCC(OCc2ccccc2)CC1	none
Cn1ccnc1CN1C(=O)CO[C@H]2CN(C3CCCCC3)C[C@H]21	none
Cc1ccccc1CC(=O)Nc1cccc(-c2nnc3n2CCCC3)c1	none
CN1CCN(C(=O)CN[C@@H]2C[C@H]2c2ccc(OCc3ccccc3)cc2)CC1	none
CC(C)(C)OC(=O)N1CCN(c2ccc(NCc3occc3-c3ccc(C#N)cc3)cc2)CC1	none
CC1CCN(c2ccc(NC(=O)c3cccc(Cl)c3)cc2C(=O)O)CC1	nsP2pro inh 4.47µM | CHIKV nsP2 cell inconclusive | NSP2 full ctr inactive | Furin counterscr inconclusive | NS23 peptide cs 0.461µM | Papain cs inactive | nsP2pro confirm 7.11µM | HCV NS3 4A cs 3.26µM
Cc1ccc(S(=O)(=O)Nc2cccc(C(=O)Nc3nc(-c4ccccc4)cs3)c2)cc1	none
CCN(CCNC(=O)Nc1ccccc1Br)c1cccc(C)c1	none
CCOC(=O)COc1ccc2c(c1)C[C@@H](NC[C@H](O)c1cccc(Cl)c1)CC2	none
Cc1csc(CNc2ncnc3ccc(-c4ccc(C(=O)O)o4)cc23)n1	none
Cc1[nH]c2ccc(F)cc2c1-c1nc2c3cccnc3c3ncccc3c2[nH]1	none
CC(=O)N[C@@H]1[C@@H](O)[C@H](O)[C@@H](CO)O[C@H]1O	none
Cc1cc(CN2CCC23Cc2ccccc2NC3=O)no1 (stereo not given)	none
CC1=C(CCC(C)O[C@@H]2O[C@H](CO)[C@@H](O)[C@H](O)[C@H]2O)C(C)(C)CCC1=O (stereo not given in full)	none
CC(C)=C1C/C=C(\C)CC/C=C(\C)CC1=O	none
COc1ccc(-n2nc(C)c([C@@H]3C=C[C@@H](NCc4ccc(C(C)C)cc4)C3)c2C)cc1	none
Cn1cccc1CN=C1NC2=C(C(=O)CCC2)C(c2[nH]ncc2Cl)N1 (stereo not given)	none
CC(=O)Nc1sc2c(c1-c1ccc3nc[nH]c3c1)CCNC2	none
